{"source": "PubChem BioAssay (NCATS)", "note": "Records with an inconclusive call do not appear. Where a call stands in place of a potency, no number is given. Values without a mark were called inactive. Active and inactive are the calls of the source. Calls follow the shape of the dose curve; as a rule, active = well fitted inhibition curve with a large enough effect; inconclusive = small, poorly fitted or top-dose-only effect; inactive = no such curve, though single readings can be large or run the other way. Potency is read from the fitted curve at half-maximal effect.", "data": [{"assay": "Primary fluorescence-based thiol-reactive (MSTI) qHTS assay for identification of artifact compounds. (AID 1845221); also: nearly all actives have a fitted effect of over 65% in size;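 as to activity change, negative = thiol reactive: thiol-reactive compounds lower the probe fluorescence signal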", "details": "MSTI thiol-reactivity probe, 1 h; series mostly up to 53.8 µM", "description": "PI: Alexander Tropsha Ph.D.\nUNC Eshelman School of Pharmacy\nUniversity of North Carolina, Chapel Hill, North Carolina\nHits from high-throughput screening (HTS) of chemical libraries are often false positives due to their interference with the assay detection technology. In response to this problem, we generated the largest publicly available library of chemical liabilities and developed a free webtool to predict HTS artifacts, both of which are described herein. More specifically, we generated, curated, and integrated HTS datasets for thiol reactivity, redox activity, and luciferase (firefly and nano) activity. Using these curated datasets, we developed and validated several Quantitative Structure-Interference Relationship (QSIR) models to predict nuisance behavior. […] These models were employed for virtual profiling of the National Center for Advancing Translational Science's (NCATS) in-house library, and 256 compounds for each assay were selected for the experimental validation of nuisance behavior. The BA for these external predictions ranged from 58 to 78% for compounds within the applicability domains of the models. […] The models developed in this study, along with aggregation models previously developed by our group (SCAM Detective) were implemented in \"Liability Predictor,\" an online tool which may be used as part of chemical library design or for triaging HTS hits. Both the models and the curated datasets are publicly available at https://liability.mml.unc.edu/.\nSEQUENCE No. (e.g., 1, 2, 3, etc.); […] (e.g., Cells, Incubation, Reagent, etc.); VALUE; DESCRIPTION.\n1; Reagent; 4 uL; […].\n2; Compounds and control; 16 nL; Kalypsis pin tool (Wako USA) equipped with a 1536-well pin head.\n4; Detection; Fluorescence, ViewLux microplate reader, 525 nm excitation, 598 nm emission.\nNOTES (numbers refer to Sequence numbers above)\n1. Assays determining (E)-2-(4-mercaptostyryl)-1,3,3-trimethyl-3H-indol-1-ium (MSTI) reactivity were performed as previously described in the literature with modifications for the quick identification of compounds reacting with thiol. In brief, 4 uL of MSTI or positive control Acetyl-MSTI (final concentrations of 4 uM and 4 uM, respectively) in assay buffer (2% DMSO in 1X PBS pH 7.4) was dispensed into all wells of a 1536-well assay plate (solid-bottom black plate; Greiner Bio One, Monroe, NC).\n2. A Wako Pin-tool (Wako Automation, Richmond, VA) was used to transfer 16 nL of compounds (consisting of 7-plates in qHTS format, final concentration range 18.3 nM to 114 uM) or control MLS001163887 (final concentration range 1.22 nM to 40 uM).\n3. Plates were centrifuged (121xg, 15 seconds) and incubated for 1 hour at room temperature protected from light.\n4. Samples were read for fluorescence (Ex/Em = 525(20)/598(25) nm) on a ViewLux CCD imager (PerkinElmer). Data were normalized to Acetyl-MSTI (0% activity) and MSTI (100% activity) and the resulting percent inhibition data were fitted to a 4-parameter Hill equation using NCATS in-house software.", "values": [{"smiles": "CC(=O)[C@H]1CC[C@H]2[C@@H]3CC=C4C[C@@H](OS(=O)(=O)O)CC[C@]4(C)[C@H]3CC[C@]12C", "Potency": "inactive"}, {"smiles": "CC(=O)OC[C@]12[C@H](OC(C)=O)[C@H](OC(=O)c3ccccc3)[C@@H]3[C@@H](OC(C)=O)[C@]1(OC3(C)C)[C@H](C)C[C@H](OC(C)=O)[C@@H]2OC(=O)c1ccccc1", "Potency": "inactive"}, {"smiles": "O=C(c1ccc(OC(F)F)c(C#Cc2ccccn2)c1)N1Cc2cccnc2C1", "Potency": "inactive"}, {"smiles": "O=S(=O)(Cc1ccccc1)Nc1ccc(-c2ccc3c(cnn3-c3ccc(F)cc3)c2)c(C(F)(F)F)c1", "Potency": "inactive"}, {"smiles": "O=C(Nc1cccnc1)c1cc(-c2ccnc(F)c2)ccc1OCc1ccccc1", "Potency": "inactive"}, {"smiles": "Fc1ccc(-c2nc(-c3c(F)cccc3F)[nH]c2-c2ccncc2)cc1", "Potency": "inactive"}, {"smiles": "CN(C)C(=O)C(=O)c1cn(C)c2cc(Cl)c(C(=O)N3CCC(Cc4ccc(F)cc4)CC3)cc12", "Potency": "inactive"}, {"smiles": "CC#C[C@@H](CC(=O)O)c1ccc(OCc2cccc(-c3ccc(C(F)(F)F)cc3)c2)cc1", "Potency": "inactive"}, {"smiles": "C/C=C(\\C)C(=O)OC1C=C(C)CC(OC(=O)c2ccc(O)cc2)C2C1(C)CCC2(O)C(C)C", "note": "(stereo not given)", "Potency": "inactive"}, {"smiles": "COc1cc(CCc2cc(NC(=O)c3ccc(N4CC(C)NC(C)C4)cc3)n[nH]2)cc(OC)c1", "note": "(stereo not given)", "Potency": "inactive"}, {"smiles": "COc1c(C)cc(NC(=O)c2nn(Cc3ccc(F)cc3)c3c2CN(C(=O)c2ccc[nH]2)C[C@]3(C)C(N)=O)cc1C", "activity change, negative = thiol reactive": "108% [at 11.5 µM]"}, {"smiles": "NC(N)=N/N=C/c1ccccc1Cl", "Potency": "inactive"}, {"smiles": "NC(=O)c1cnc(N[C@@H]2CCCC[C@H]2N)nc1Nc1cccc(-n2nccn2)c1", "Potency": "inactive"}, {"smiles": "COc1nc2ccc(Br)cc2cc1[C@@H](c1ccccc1)[C@@](O)(CCN(C)C)c1cccc2ccccc12", "Potency": "inactive"}, {"smiles": "Cc1cc(-c2nc(-c3ccc(OC(F)(F)F)cc3)no2)nn1Cc1ccnc(N2CCN(C3CC3)CC2)c1", "Potency": "inactive"}, {"smiles": "COc1cc(/C=C2\\CCCN([C@@H](C)c3ccc(F)cc3)C2=O)ccc1-n1cnc(C)c1", "Potency": "inactive"}, {"smiles": "C=CC(=O)N1CC(N2CCN(C(=O)CNc3cc(C4CC4)c(Cl)cc3O)CC2)C1", "Potency": "2.67 µM (active)"}, {"smiles": "O=C(c1cc(Cc2n[nH]c(=O)c3ccccc23)ccc1F)N1CCCNCC1", "Potency": "inactive"}, {"smiles": "C=CC(=O)N1CCCN(c2cc(NCCC(=O)O)nc(-c3ccccn3)n2)CC1", "Potency": "inactive"}, {"smiles": "O[C@@](Cc1ncc(CC2(C(F)(F)F)CC2)[nH]1)(c1ccc(-n2cccn2)cc1)C(F)(F)F", "Potency": "inactive"}, {"smiles": "C=C1C(=O)O[C@@H]2[C@H]1CC(=O)[C@H](C)[C@@](O)(C(=O)/C=C/C)[C@H]2OC(=O)C(C)CC", "note": "(stereo not given in full)", "Potency": "inactive"}, {"smiles": "Cc1nc2cc(C(=O)NCc3ccccn3)nn2c(C)c1Cc1cccc(Cl)c1", "Potency": "inactive"}, {"smiles": "CN(C)c1ccnc2sc3c(=O)n(N4CCCCCC4)cnc3c12", "Potency": "inactive"}, {"smiles": "CC1(NC(=O)c2ccc(C#Cc3cccc(F)c3)cn2)COC1", "Potency": "inactive"}, {"smiles": "O=C(N[C@H]1CCN(C(=O)c2cc(C(F)(F)F)cc(C(F)(F)F)c2)[C@H](Cc2ccc(Cl)cc2)C1)c1ccnc2ccccc12", "Potency": "inactive"}, {"smiles": "Cc1cn2cc(C(=O)N(C)CCO)cc(NC3CCOc4cccc(C)c43)c2n1", "note": "(stereo not given)", "Potency": "inactive"}, {"smiles": "Cn1nc(C(C)(C)C)cc1C(=O)N[C@@H](Cc1cccc(Cl)c1)C(=O)NCC#N", "Potency": "inactive"}, {"smiles": "Cc1cnc(-c2ccccc2C(C)C)nc1NCc1ccc(-n2ccnn2)cc1", "Potency": "inactive"}, {"smiles": "O=C(Nc1ccc(-n2nc(C(F)(F)F)cc2C(F)(F)F)cc1)c1ccncc1F", "Potency": "inactive"}, {"smiles": "C=CCC1=C[C@]2(OC)[C@H](C)[C@@H](c3ccc4c(c3)OCO4)O[C@]2(OC)CC1=O", "Potency": "inactive"}, {"smiles": "CC(=O)OC1CC2(C)C(CCC(C)C23Cc2c(O)cc(CO)c(C=O)c2O3)C(C)(C)C1O", "note": "(stereo not given)", "Potency": "inactive"}, {"smiles": "CC[C@@H](C)Nc1cc(C(=O)NC2CC3CC[C@@H](C2)N3c2ccc(C(=O)C3CC3)cn2)c(C)cc1C(N)=O", "note": "(stereo not given in full)", "Potency": "inactive"}, {"smiles": "Fc1ccc(N2CCCCC2)c(NC(=S)c2ccncc2)c1", "Potency": "inactive"}, {"smiles": "O=C(c1c(F)ccc(NS(=O)(=O)N2CC[C@@H](F)C2)c1F)c1c[nH]c2ncc(-c3cnc(C4CC4)nc3)cc12", "Potency": "inactive"}, {"smiles": "COc1c2c(c(C)c3c1C(=O)OC3)O[C@@]1(C)C[C@@H](OC(C)=O)[C@]34O[C@](OC)(CC[C@]3(C)[C@H]1C2)OC4(C)C", "Potency": "inactive"}, {"smiles": "NC(=O)c1ccccc1Nc1ccnc(Nc2cccc(O)c2)n1", "Potency": "inactive"}, {"smiles": "COc1ccc(OC)c(-c2ccc(NC(=O)c3ccncc3F)cc2)c1", "Potency": "inactive"}, {"smiles": "COc1ccc(S(=O)(=O)Nc2c(C)cc(C)cc2C)cc1", "Potency": "inactive"}, {"smiles": "COC1CC(=O)C23C(=O)NC(CC(C)C)C2C(C)C(C)=CC3/C=C(\\C)CCCC1O", "note": "(stereo not given)", "Potency": "inactive"}, {"smiles": "CCc1ccc(-c2nc(CSCC(=O)NCCc3ccccc3)c(C)o2)cc1", "Potency": "inactive"}]}]}
